Experiments:
Assay in all cases: PBM binding z-score (relative to random genomic background probes); higher = stronger binding; sequences stand for … in GC…GCGATTGACAGCGTAGAATGAAGG
[1] = system: FXR:RXRa (NR concentration 270 nM, RXRa partner concentration 90 nM)
In short: (§1)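 Ligand-free nuclear receptor dimers were applied to custom Agilent 4×180K protein-binding microarrays whose double-stranded probes carried direct-repeat seeds, single-nucleotide variants, half-site ablations and random human genomic background sequences in 34-nt variable regions. Incubation lasted 1 h. Binding z-scores were computed against the random background probes from regression-normalized fluorescence.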

[2] = system: LXRa:RXRa (NR concentration 270 nM, RXRa partner concentration 90 nM)
In short: as §1

[3] = system: LXRa homodimer (NR concentration 270 nM)
In short: as §1

[4] = system: LXRb:RXRa (NR concentration 270 nM, RXRa partner concentration 90 nM)
In short: as §1

[5] = system: LXRb homodimer (NR concentration 270 nM)
In short: as §1

[6] = system: PPARa:RXRa (NR concentration 270 nM, RXRa partner concentration 90 nM)
In short: as §1

[7] = system: PPARg:RXRa (NR concentration 180 nM, RXRa partner concentration 90 nM)
In short: as §1

[8] = system: PPARg:RXRa 270nM:90nM, anti-RXR (NR concentration 270 nM, RXRa partner concentration 90 nM)
In short: as §1

[9] = system: PPARg:RXRa 30nM:10nM, anti-RXR (NR concentration 30 nM, RXRa partner concentration 10 nM)
In short: as §1

[10] = system: PPARg:RXRa 90nM:30nM, anti-RXR (NR concentration 90 nM, RXRa partner concentration 30 nM)
In short: as §1

[11] = system: PPARg:RXRa DBDmut IVT, anti-RXR (DBD mutation: RXRa K156A/R161A, NR concentration 270 nM, RXRa partner concentration 90 nM)
In short: as §1

[12] = system: PPARg:RXRa IVT, anti-PPARg (NR concentration 270 nM, RXRa partner concentration 90 nM)
In short: as §1

[13] = system: PPARg DBDmut:RXRa IVT, anti-PPARg (DBD mutation: PPARg1 K132A/R137A, NR concentration 270 nM, RXRa partner concentration 90 nM)
In short: as §1

[14] = system: PPARg DBDmut IVT, anti-PPARg (DBD mutation: PPARg1 K132A/R137A, NR concentration 270 nM)
In short: as §1

[15] = system: PPARg homodimer (NR concentration 180 nM)
In short: as §1

[16] = system: PXR:RXRa (NR concentration 270 nM, RXRa partner concentration 90 nM)
In short: as §1

[17] = system: PXR homodimer (NR concentration 270 nM)
In short: as §1

[18] = system: RARa:RXR (NR concentration 270 nM, RXRa partner concentration 90 nM)
In short: as §1

[19] = system: RARa homodimer (NR concentration 270 nM)
In short: as §1

[20] = system: RARb:RXRa (NR concentration 270 nM, RXRa partner concentration 90 nM)
In short: as §1

Sequence | PBM binding z-score [1] | PBM binding z-score [2] | PBM binding z-score [3] | PBM binding z-score [4] | PBM binding z-score [5] | PBM binding z-score [6] | PBM binding z-score [7] | PBM binding z-score [8] | PBM binding z-score [9] | PBM binding z-score [10] | PBM binding z-score [11] | PBM binding z-score [12] | PBM binding z-score [13] | PBM binding z-score [14] | PBM binding z-score [15] | PBM binding z-score [16] | PBM binding z-score [17] | PBM binding z-score [18] | PBM binding z-score [19] | PBM binding z-score [20]
TGAATGAGGTTATAAGATCAGGAAACGTTGCAAA | 1.24 | 1.53 | -0.511 | 1.5 | -0.0615 | 2.98 | 1.29 | 2.14 | 0.703 | 1.62 | 0.583 | 1.52 | 0.845 | 1.12 | 0.661 | 0.789 | 0.0316 | 1.46 | 0.238 | 1.15
CCTAATTGGTCAGGAGGTCACACACCGGATATGA | 3.74 | 3.59 | 2.27 | 3.64 | 1.07 | 4.42 | 3.88 | 4.51 | 2.08 | 4.16 | 1.64 | 3.67 | 0.824 | 0.695 | 3.7 | 4.19 | 1.4 | 4.5 | 2.15 | 3.87
CGTCAAAGTTCAAGGTAACGAAACAGAAAGCAGC | 6.35 | 5.77 | 2.25 | 3.3 | 0.914 | 4.7 | 4.6 | 5.48 | 2.22 | 4.42 | 0.745 | 2.29 | 0.604 | 0.231 | 3.5 | 3.94 | 2.79 | 3.53 | 1.57 | 5.11
GCATATAGGTAACACAAGGTGAAAGTCCGATTGT | 0.896 | 3.64 | -0.04 | 1.36 | -0.351 | 2.19 | 2.09 | 2 | 0.512 | 1.26 | 5.29 | 4.7 | 0.827 | 0.927 | 0.275 | 0.74 | -0.11 | 1.25 | 0.102 | 0.856
ACTAGTTGGCCAGCTGAGGTCACACACAATTCGG | 2.99 | 2.85 | 1.49 | 3.25 | -0.00517 | 3.54 | 1.55 | 1.67 | 0.296 | 1.05 | 0.715 | 1.85 | 0.578 | 0.0549 | 2.34 | 4.59 | 1.49 | 4.57 | 0.503 | 3.19
AGACTGAGGTTATACGTAGATCAGGGAAGAAAGT | 1.99 | 2 | 0.184 | 1.55 | -0.196 | 2.58 | 0.936 | 0.937 | 0.367 | 0.756 | 0.425 | 0.435 | 0.201 | 0.0103 | 0.623 | 1.09 | 0.133 | 1.68 | 0.064 | 1.46
CGTCCAGGGTCAAAGGTCAGTGAAGAGATGACGG | 7.97 | 6.14 | 1.67 | 6.18 | 0.58 | 7.21 | 10.5 | 8.6 | 7.61 | 8.6 | 2.45 | 5.28 | 0.657 | 0.0677 | 3.17 | 6.94 | 0.868 | 8.37 | 1.58 | 5.63
GCTAGTTGGTCGGTAAAAGGTCACACACCGGTCG | 3.17 | 4.03 | 3.77 | 3.81 | 0.63 | 4.74 | 5.58 | 6.73 | 4.85 | 6.87 | 0.248 | 3.4 | 0.279 | 0.356 | 3.46 | 4.78 | 1.24 | 5.17 | 1.42 | 4.08
TCTTGTATATCAATAGAGGTTAAGAAAGTGCGCT | 0.889 | 3.66 | 0.646 | 1.74 | 0.472 | 1.77 | 0.559 | 1.69 | 3.02 | 2.45 | 1.98 | 1.05 | 0.574 | 1.14 | 0.383 | 3 | 0.496 | 1.54 | 0.672 | 0.997
GCAAGCAGGCCATTTGGGTCACTCAATGACGGGC | 0.00635 | -0.402 | -0.429 | -0.137 | -0.801 | 1.34 | 0.661 | 0.661 | -0.408 | 0.131 | 1.67 | 2.35 | -0.319 | -0.988 | 0.0293 | 0.422 | 0.0274 | 0.6 | -0.747 | 1.33
AGAATGAGGTTACCAAAGAACAGGGAAACGCTTG | 1.88 | 5.18 | -0.214 | 2.35 | -0.334 | 3.32 | 2.51 | 2.41 | 1.03 | 1.71 | 3.61 | 3.21 | 0.635 | 0.163 | 0.531 | 1.06 | 0.0622 | 1.64 | 0.0488 | 2.11
ACTAGCAGGCCAAATTTGGGTCACTCAAACAAAG | 0.491 | 0.315 | -0.377 | 0.947 | -0.562 | 2.99 | 1.62 | 1.84 | 0.0732 | 1.04 | 2.87 | 4.17 | 0.302 | 0.302 | 0.993 | 0.803 | -0.346 | 1.72 | -0.199 | 1.54
GCTAGTTGGTCAGTAAAAGGTCACACAACGGTCG | 3.52 | 4.37 | 4.08 | 4.15 | 0.685 | 4.73 | 3.31 | 4.38 | 2.61 | 4.66 | 0.826 | 2.77 | 0.539 | 0.321 | 3.81 | 5.2 | 1.19 | 6.17 | 2.05 | 4.43
CATACTGGGCCACGAAAGGTCATTGATTCAGTGA | 3.98 | 5.28 | 5.21 | 4.44 | 0.817 | 4.52 | 4.46 | 4.67 | 1.9 | 3.84 | 4.74 | 5.55 | 1.83 | 0.862 | 2.89 | 5.4 | 1.75 | 5.41 | 0.959 | 4.16
ATCTGTAGGTAAAAGTTCAGTGAATCCCGAGGAT | 0.442 | 1.21 | 0.955 | 0.989 | 0.43 | 4 | 8.09 | 7.62 | 7.35 | 8.71 | 1.88 | 3.51 | 0.891 | 0.681 | 1.13 | 2.01 | 1.1 | 2.07 | 1 | 2.38

Source: the supplement of paper PMC6555819
